Our source for the AC50 and outcome values is PubChem BioAssay (EPA / NIEHS).

Results filed as inconclusive are left out. Calls of active or inactive are those of the source. Rule for the calls: active = hit-call score of the fitted dose curve at least 0.9, where 1 is the maximum; inconclusive = response in the unintended direction; inactive = score below 0.9.

The test deals with human Insulin Receptor (InsR), INSR (gene 3643) (UniProt P06213). Description: NVS_ENZ_hInsR: NovaScreen (NVS) Enzymatic Assay for human Insulin Receptor (InsR) (AID 2283168). The gist of the method: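 Cell-free enzyme assay read 1 h post-dose by fluorescence after substrate/product mobility-shift separation. Duplicate 25 uM primary screen, then singleton concentration-response up to 50 uM for compounds passing threshold; loss of signal vs DMSO.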
Chain of human Insulin Receptor (InsR), INSR (gene 3643) (P06213 whole entry, looked up): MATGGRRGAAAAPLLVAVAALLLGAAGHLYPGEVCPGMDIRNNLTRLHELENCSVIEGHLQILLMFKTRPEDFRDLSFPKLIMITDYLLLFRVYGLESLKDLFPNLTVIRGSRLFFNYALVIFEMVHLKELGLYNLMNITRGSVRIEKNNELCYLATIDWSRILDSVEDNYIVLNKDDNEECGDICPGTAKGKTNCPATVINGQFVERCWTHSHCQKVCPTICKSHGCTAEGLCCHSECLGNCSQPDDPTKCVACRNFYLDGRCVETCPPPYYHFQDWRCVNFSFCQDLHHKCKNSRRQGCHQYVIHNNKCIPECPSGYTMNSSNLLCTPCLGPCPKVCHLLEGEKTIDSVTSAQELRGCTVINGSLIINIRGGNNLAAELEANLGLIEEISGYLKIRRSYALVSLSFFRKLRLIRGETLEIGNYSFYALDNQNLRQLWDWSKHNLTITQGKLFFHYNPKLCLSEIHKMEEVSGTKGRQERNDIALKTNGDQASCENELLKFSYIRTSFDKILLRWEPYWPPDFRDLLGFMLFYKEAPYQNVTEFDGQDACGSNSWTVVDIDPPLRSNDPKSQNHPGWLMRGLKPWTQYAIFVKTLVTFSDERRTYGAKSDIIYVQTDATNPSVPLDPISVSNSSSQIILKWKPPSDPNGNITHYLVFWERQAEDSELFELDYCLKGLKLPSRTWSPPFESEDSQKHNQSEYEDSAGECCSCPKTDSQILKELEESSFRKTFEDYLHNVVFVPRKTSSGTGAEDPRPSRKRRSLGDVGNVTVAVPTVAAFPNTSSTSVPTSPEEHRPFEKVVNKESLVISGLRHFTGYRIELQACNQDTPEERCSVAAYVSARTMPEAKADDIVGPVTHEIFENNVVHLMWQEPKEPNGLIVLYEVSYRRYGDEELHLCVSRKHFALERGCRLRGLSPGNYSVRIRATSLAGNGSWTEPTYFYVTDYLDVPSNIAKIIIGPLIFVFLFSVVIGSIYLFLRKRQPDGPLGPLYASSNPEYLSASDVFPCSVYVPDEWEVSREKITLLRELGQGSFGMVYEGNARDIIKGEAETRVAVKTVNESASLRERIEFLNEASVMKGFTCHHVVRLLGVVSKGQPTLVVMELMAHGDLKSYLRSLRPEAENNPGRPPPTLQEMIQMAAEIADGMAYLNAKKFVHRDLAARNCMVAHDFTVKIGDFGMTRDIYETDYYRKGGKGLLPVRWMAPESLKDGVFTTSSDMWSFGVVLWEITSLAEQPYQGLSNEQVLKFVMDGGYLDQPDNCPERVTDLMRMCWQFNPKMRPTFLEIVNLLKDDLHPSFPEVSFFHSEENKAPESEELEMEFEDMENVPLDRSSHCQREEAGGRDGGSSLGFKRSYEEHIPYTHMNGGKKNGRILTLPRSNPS

The AC50 is the midpoint of the concentration-response curve, whichever way the signal moves. On to `O=C(c1ccc(O)cc1O)c1ccc(O)cc1O`, for which the AC50 is 19.3 µM (active).

For `CN(C)C(=O)Nc1ccc(Cl)c(Cl)c1`, the compound was classed as inactive.
